Compounds with a hit are over-represented: about 1.8% of the library has one in this group of screens.
GSTO1 counter: blocks human GSTO1 in RBBP9 counter-screen. recombinant GSTO1, activity-based probe fluorescence polarization. inhibition, % at 5.96 µM. 1.1% of 300,000 active. P78417;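 active = inhibition above the campaign mean inhibition plus 3 SD, cut at about 35% in these data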
PME-1 inh: PME-1 (human) inhibition; recombinant PME-1, FP-Rh probe fluorescence polarization; 0.53% of 320,000 active; Q9Y570; inhibition, % at 5.9 µM;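 active = inhibition above the campaign mean of all compounds plus 3 SD, cut at about 26% in these data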;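 note: competitive labeling of PME-1 active site by serine hydrolase directed probe; inhibitors block probe labeling so polarization falls and inhibition rises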
LYPLA1 inh: blocks human lysophospholipase 1, a PME1 counter-screen; AID 2174; recombinant LYPLA1, FP-Rh probe fluorescence polarization; O75608; 0.16% of 320,000 active; inhibition, % at 5.9 µM;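 active = inhibition above the mean of all tested compounds plus 3 SD, set per campaign, cut at about 14% in these data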;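 note: inhibitors block serine hydrolase probe labeling of LYPLA1 so polarization falls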
Target sequence (O75608 whole entry, looked up): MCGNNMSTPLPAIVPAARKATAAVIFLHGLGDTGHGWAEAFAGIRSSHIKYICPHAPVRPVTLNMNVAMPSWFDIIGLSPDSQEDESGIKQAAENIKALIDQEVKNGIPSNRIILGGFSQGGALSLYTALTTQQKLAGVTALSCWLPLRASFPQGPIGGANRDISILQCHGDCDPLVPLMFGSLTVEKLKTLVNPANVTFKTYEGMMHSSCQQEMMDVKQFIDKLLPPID
Fam108B counter: blocks mouse Fam108B hydrolase in RBBP9 counter-screen | recombinant Fam108B, FP-Rh probe fluorescence polarization | inhibition, % at 9.51 µM | 0.33% of 300,000 active;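 active = inhibition above the screen mean inhibition plus 3 SD, computed separately per campaign, cut at about 18% in these data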;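 note: inhibitors lower polarization as less probe binds the enzyme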
PAD4 FP inh: blocks human protein arginine deiminase 4 | inhibition, % at 6.36 µM | Q9UM07 | 0.41% of 330,000 active | recombinant PAD4, RCA probe fluorescence polarization;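 active = percent inhibition above a cutoff equal to the mean of all tested compounds plus 3 SD, cut at about 15% in these data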
LYPLA2 inh: counter-screen for PME1 inhibitors: inhibitors of human LYPLA2 | O95372 | recombinant LYPLA2, FP-Rh probe fluorescence polarization | inhibition, % at 5.9 µM | 0.38% of 320,000 active;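 active = inhibition above the screen-wide mean plus 3 SD, limit set per campaign, cut at about 26% in these data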
Target sequence (O95372 whole entry, looked up): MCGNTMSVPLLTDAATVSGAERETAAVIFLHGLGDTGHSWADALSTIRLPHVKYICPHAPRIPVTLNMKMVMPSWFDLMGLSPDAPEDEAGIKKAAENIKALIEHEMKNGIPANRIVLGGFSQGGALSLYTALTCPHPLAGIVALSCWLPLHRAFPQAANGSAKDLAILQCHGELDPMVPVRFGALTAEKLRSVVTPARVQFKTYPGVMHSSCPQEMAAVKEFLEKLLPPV
LYPLA2 conf: LYPLA2 (human) inhibition, confirmation counter-screen; 72% of 1,100 active; inhibition, % at 5.9 µM; recombinant LYPLA2, FP-Rh probe fluorescence polarization; shares compounds with LYPLA2 inh; AID 2232;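 active = mean inhibition across replicates above the hit cutoff set in the primary screen, cut at about 26% in these data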;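 note: blocked labeling of the enzyme by serine hydrolase FP-Rh probe lowers polarization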
LYPLA2 gel ABPP: blocks human acyl-protein thioesterase 2 in gel ABPP | inhibition, % at 20 µM | shares compounds with LYPLA2 inh | 30% of 150 active | rhLYPLA2 in mouse brain proteome, gel ABPP FP-Rh;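 active = inhibition of LYPLA2 enzyme probe labeling above about 50%, limit read from the data; inactive = inhibition below that limit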;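 note: loss of FP-Rh probe labeling of the LYPLA2 gel band measured as band density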
Numbers stand for hits; n = inactive; x = not tested or not shown.

SMILES | GSTO1 counter | PME-1 inh | LYPLA1 inh | Fam108B counter | PAD4 FP inh | LYPLA2 inh | LYPLA2 conf | others
Cc1ccc(CN2CCN(C/C=C/c3ccc(F)cc3)CC2CCO)o1 (stereo unspecified) | n | n | n | n | n | n | x
COc1ccc(NC(=O)CN(C)C(=O)c2cccc(S(=O)(=O)Nc3ccccc3Cl)c2)cc1 | n | n | n | n | n | n | x
Clc1ccc(-n2nnnc2CN2CCOCC2)cc1 | n | n | n | n | n | n | x
O=C(Nc1ccc(Cl)cc1)c1cc(Br)ccc1OCC(=O)N1CCOCC1 | n | n | n | n | n | n | x
COc1cccc(CN(C)C(=O)c2ccc(Oc3ccccc3)cc2)c1OC | n | n | n | n | n | 29.9 | n
COc1ccc(N=C2SC(C(=O)Nc3ccc4c(c3)OCO4)CC(=O)N2C)cc1 (stereo unspecified) | n | n | n | n | n | 53 | 39
CCOC(=O)c1ccc(NC(=O)CC2S/C(=N/N=C3/NC(=O)CS3)NC2=O)cc1 (stereo unspecified) | n | n | n | n | n | 32 | n
CCOC(=O)N1CCN(C(c2ccc(C(C)C)cc2)c2sc3nc(C)nn3c2O)CC1 (stereo unspecified) | n | n | n | n | n | 69 | 67
COc1cccc(C(=O)NCC2CCN(c3ccc(S(=O)(=O)N4CCOCC4)cc3)CC2)c1 | n | n | n | n | n | 29 | n
Cc1ccc(NC2=C(Cl)C(=O)OC2OC(=O)c2ccc(C)cc2)cc1 (stereo unspecified) | n | n | n | n | n | 30 | 38
O=C(CNc1ccc(Br)cc1)Nc1ccc(S(=O)(=O)N2CCCC2)cc1 | x | n | n | x | n | 29 | n
S=C(NCCOCCOCCNC(=S)Nc1ccccc1)Nc1ccccc1 | n | n | n | n | n | n | x
Cc1ccccc1NC(=O)CN1CCN(C(=O)c2ccco2)CC1 | n | n | n | n | n | n | x
COc1cccc(CCN2CCC(CNS(=O)(=O)c3cc(-c4cc(C)no4)ccc3C)CC2)c1 | n | n | n | n | n | 28.4 | 35.1
CC(=O)c1ccc(N2CCN(C(=O)C3CCCN(c4ncnc5c4nc4n5CCCCC4)C3)CC2)cc1 (stereo unspecified) | n | n | n | n | n | n | x
CC12CCC(c3c(C(=O)N4CCOCC4)nn(-c4ccccc4)c31)C2(C)C (stereo unspecified) | n | n | n | n | n | 28 | n
CCN(CC)c1ncnnc1-c1ccccc1 | n | n | n | n | n | n | x
CN=C(Nc1cc(C)nn1CCC#N)c1ccccc1 | n | n | n | n | n | n | x
Cc1ccc(N2CCN(CCCN3C(=O)C4CCCN4C3=O)CC2)cc1 (stereo unspecified) | n | n | n | n | n | n | x
Cc1ccc(S(=O)(=O)NCc2ccc3c(c2)cc(C)n3C)cc1 | n | n | n | n | n | n | x
Cc1ccccc1NC(=O)CN1C(=O)S/C(=C\c2cccn2-c2cccc(C(=O)O)c2)C1=O | n | n | n | n | n | 50 | 74 | LYPLA2 gel ABPP=64
CCOC(=O)C1=CN(Cc2ccco2)S(=O)(=O)NC1c1ccc(Br)cc1F (stereo unspecified) | x | x | x | x | n | x | x
CCOC(=O)N1CCC(NC(=O)c2ccc(CS(=O)(=O)c3ccc(OC)cc3)o2)CC1 | n | n | n | n | n | n | x
Cc1nn(CC(=O)N2CCN(Cc3ccccc3)CC2)c(=O)c2ccccc12 | n | n | n | n | n | n | x
Cc1nn(-c2ccccc2)c(C)c1/C=C/C(=O)OCC(=O)Nc1ncc(C(F)(F)F)cc1Cl | n | n | n | n | n | n | x
SMILES | GSTO1 counter | PME-1 inh | LYPLA1 inh | Fam108B counter | PAD4 FP inh | LYPLA2 inh | LYPLA2 conf | others
COc1ccccc1NS(=O)(=O)c1cc([N+](=O)[O-])ccc1N/N=C/c1c(C)[nH]c2ccccc12 | n | n | n | n | n | n | x
O=[N+]([O-])c1ccc(C2CCCC/C2=N/OCc2ccc(F)cc2)c([N+](=O)[O-])c1 (stereo unspecified) | n | n | n | n | n | n | x
CCOc1ccc(C(=O)NC(=S)Nc2ccc(NC(=O)CC)cc2)cc1[N+](=O)[O-] | n | n | n | n | n | 28.4 | 27.0
O=C1c2cccc3cccc(c23)C(=O)N1CC1CCN(CC(O)COc2ccc3ccccc3c2)CC1 (stereo unspecified) | n | n | n | n | n | 47 | 38
NC(=O)c1nsc(C(=O)N(Cc2ccco2)C(C(=O)NCc2ccc(F)cc2)c2ccc(O)cc2)c1N (stereo unspecified) | n | n | n | n | n | n | x
CC(C)CC(=O)Nc1ccc(C(=O)Cn2nc(C(=O)O)c3ccccc3c2=O)cc1 | n | n | n | n | n | 44 | 39
CCOC(=O)CNC(=O)Cn1c(C)cc2ccccc2c1=O | n | n | n | n | n | n | x
Cc1c(Nc2ccc3nonc3c2[N+](=O)[O-])c(=O)n(-c2ccccc2)n1C | n | n | n | n | n | 32 | 37
COc1ccc(N2C(=O)C3ON(C4SC(=S)N(C)C4(C)C)C(c4ccc(Cl)cc4)C3C2=O)cc1 (stereo unspecified) | n | n | n | n | n | n | x
COc1ccccc1-c1nnc(N)s1 | n | n | n | n | n | 28 | n
COCCn1c(=O)[nH]c2cc(C(=O)NCCN3CCN(c4cccc(Cl)c4)CC3)ccc2c1=O | n | n | n | n | n | 45 | 36
CN(Cc1nc(-c2ccc(Cl)cc2)no1)C(=O)c1ccc2c(c1)OCO2 | n | n | n | n | n | 34 | 34
CCn1cnc2sc(C(=O)Oc3cccc(C)c3)c(C)c2c1=O | n | n | n | n | n | 28 | 36
O=C(NCc1ccco1)c1ccc2c(c1)C(=O)N(Cc1ccccc1)C2=O | n | n | n | n | n | n | x
O=C(Cc1cccs1)Nc1cccc(-c2ccc3nncn3n2)c1 | n | n | n | n | n | n | x
O=C1CC(N2CCC(c3nc4ccccc4o3)CC2)C(=O)N1c1ccc(Cl)c(C(F)(F)F)c1 (stereo unspecified) | n | n | n | n | n | 27 | 33
Cc1ccccc1C(=O)NCC(=O)N1CCN(C/C=C/c2ccccc2)CC1 | x | x | x | x | n | x | x
O=C(NNC(=O)c1cc2ccccc2oc1=O)c1ccccc1[N+](=O)[O-] | n | n | n | n | n | 27.5 | n
CCCc1ncc(CN2CCCC(C(=O)Nc3ccc(-c4cccc(OC)c4)cc3)C2)cn1 (stereo unspecified) | n | n | n | n | n | n | x

High-throughput results (PubChem)
